Experimental findings from PubChem BioAssay (EPA / NIEHS) are described below.

Each structure is given as a SMILES string. Inconclusive results are not listed. Activity calls are given as the source filed them. Rule for the calls: active = hit-call score of the fitted dose curve at least 0.9, where 1 is the maximum; inconclusive = response in the unintended direction; inactive = score below 0.9.

Experiment [1] addresses human Peroxisome Proliferator-activated Receptor alpha (PPARa), PPARA (gene 5465) (UniProt Q07869). Description: ATG_PPARa_TRANS: Attagene TRANS-FACTORIAL HepG2 Assay for human Peroxisome Proliferator-activated Receptor alpha (PPARa) (AID 2283001).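 For AC50: potency for gain of reporter signal over DMSO so agonist or activator.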 In short, it runs like this: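 Reporter transcripts from GAL4-UAS units in transfected HepG2 were quantified 24 h after dosing. Detection used reverse transcription, PCR, fluorescent primer extension and capillary electrophoresis, with DMSO as baseline.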

Experiment [2] concerns the target Peroxisome proliferator-activated receptor gamma (Homo sapiens) (UniProt P37231). Description: ATG_PPARg_TRANS: Attagene TRANS-FACTORIAL HepG2 Assay for human Peroxisome Proliferator-activated Receptor-gamma (PPARg) (AID 2283007). Put shortly: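 Read-out: reporter mRNA induction, detected by fluorescence after RT-PCR and capillary electrophoresis. Transiently transfected human HepG2 liver cells carrying a chimeric NR-Gal4 construct were dosed for 24 h; activity was fitted upward relative to DMSO.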

Experiment [3] deals with Nuclear receptor subfamily 1 group I member 2 (Homo sapiens) (UniProt O75469). Description: ATG_PXR_TRANS: Attagene TRANS-FACTORIAL HepG2 Assay for human Pregnane X Receptor (PXR) (AID 2283008). Put shortly: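 HepG2 cells transiently transfected with GAL4-UAS reporter units and PXR-Gal4 chimera, exposed 24 h. Reporter mRNA quantified by RT-PCR, fluorescent labelling, HpaI digestion and capillary electrophoresis; gain of signal vs DMSO.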
Chain of Nuclear receptor subfamily 1 group I member 2 (Homo sapiens) (O75469 whole entry, looked up, the tested form may be a part): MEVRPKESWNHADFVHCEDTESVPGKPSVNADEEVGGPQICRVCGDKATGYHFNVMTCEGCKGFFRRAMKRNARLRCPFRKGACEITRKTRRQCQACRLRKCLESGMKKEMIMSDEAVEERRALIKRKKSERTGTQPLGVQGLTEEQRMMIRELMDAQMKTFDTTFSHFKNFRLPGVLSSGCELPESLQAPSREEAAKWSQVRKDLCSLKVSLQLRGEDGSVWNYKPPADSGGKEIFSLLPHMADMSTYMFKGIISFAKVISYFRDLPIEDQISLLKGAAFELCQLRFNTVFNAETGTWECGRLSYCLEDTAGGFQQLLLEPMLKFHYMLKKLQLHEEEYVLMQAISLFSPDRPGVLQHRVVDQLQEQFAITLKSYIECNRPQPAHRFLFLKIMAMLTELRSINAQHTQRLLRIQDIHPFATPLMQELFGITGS

The target of experiment [4] is human Retinoic Acid Receptor gamma (RARg), RARG (gene 5916) (UniProt P13631). Description: ATG_RARg_TRANS: Attagene TRANS-FACTORIAL HepG2 Assay for human Retinoic Acid Receptor gamma (RARg) (AID 2283009). In short, it runs like this:
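HepG2 cells transiently transfected with multiplexed reporter units expressing chimeric RARg-GAL4 and GAL4-UAS-driven reporters; 24 h compound exposure. Reporter mRNA quantified by RT-PCR with fluorescent labelling and capillary electrophoresis; gain-of-signal fitted relative to DMSO baseline.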

Experiment [5] addresses human Peroxisome Proliferator-activated Receptor delta (PPARd), PPARD (gene 5467) (UniProt Q03181). As to the kind of experiment: ATG_PPARd_TRANS: Attagene TRANS-FACTORIAL HepG2 Assay for human Peroxisome Proliferator-activated Receptor delta (PPARd) (AID 2283002). Put shortly:
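Transient HepG2 transfection (multiple GAL4-UAS RTUs, chimeric receptor-Gal4); 24 h dosing; total RNA → oligo(dT) RT → PCR → 6-FAM primer extension → HpaI cut → CE. Positive direction vs DMSO.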

The target of experiment [6] is human Retinoic Acid Receptor beta (RARb), RARB (gene 5915) (UniProt P10826). Description: ATG_RARb_TRANS: Attagene TRANS-FACTORIAL HepG2 Assay for human Retinoic Acid Receptor beta (AID 2283004). In short, it runs like this: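 HepG2 cells transiently transfected with multiplexed GAL4-UAS reporter units expressing chimeric NR–Gal4 fusions; 24 h compound exposure. Reporter mRNA quantified by RT-PCR, 6-FAM labelling, HpaI digestion and capillary electrophoresis; gain-of-signal fitted against DMSO baseline.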
Chain of human Retinoic Acid Receptor beta (RARb), RARB (gene 5915) (P10826 whole entry, looked up, the tested form may be a part): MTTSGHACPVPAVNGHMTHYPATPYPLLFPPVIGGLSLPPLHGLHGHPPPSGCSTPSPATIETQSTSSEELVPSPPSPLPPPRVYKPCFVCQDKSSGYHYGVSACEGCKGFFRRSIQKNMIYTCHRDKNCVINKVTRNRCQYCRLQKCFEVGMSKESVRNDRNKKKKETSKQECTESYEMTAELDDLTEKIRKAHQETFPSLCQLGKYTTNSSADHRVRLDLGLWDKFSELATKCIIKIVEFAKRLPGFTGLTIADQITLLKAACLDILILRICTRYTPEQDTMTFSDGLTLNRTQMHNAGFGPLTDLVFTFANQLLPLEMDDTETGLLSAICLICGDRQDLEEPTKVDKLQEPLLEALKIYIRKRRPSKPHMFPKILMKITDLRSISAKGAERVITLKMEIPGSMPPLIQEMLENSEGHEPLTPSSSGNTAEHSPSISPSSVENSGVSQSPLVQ

Experiment [7] concerns the target Retinoic acid receptor alpha (Homo sapiens) (UniProt P10276). As to the kind of experiment: ATG_RARa_TRANS: Attagene TRANS-FACTORIAL HepG2 Assay for human Retinoic Acid Receptor alpha (RARa) (AID 2283005). In short, it runs like this:
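Reporter transcripts, measured by RT-PCR with fluorescent labeling and capillary electrophoresis after 24 h dosing, reflect activity of an exogenous human RARa–GAL4 fusion in transiently transfected HepG2. Fitted for increase relative to DMSO.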

Chain of human Peroxisome Proliferator-activated Receptor alpha (PPARa), PPARA (gene 5465) (Q07869 whole entry, looked up, the tested form may be a part): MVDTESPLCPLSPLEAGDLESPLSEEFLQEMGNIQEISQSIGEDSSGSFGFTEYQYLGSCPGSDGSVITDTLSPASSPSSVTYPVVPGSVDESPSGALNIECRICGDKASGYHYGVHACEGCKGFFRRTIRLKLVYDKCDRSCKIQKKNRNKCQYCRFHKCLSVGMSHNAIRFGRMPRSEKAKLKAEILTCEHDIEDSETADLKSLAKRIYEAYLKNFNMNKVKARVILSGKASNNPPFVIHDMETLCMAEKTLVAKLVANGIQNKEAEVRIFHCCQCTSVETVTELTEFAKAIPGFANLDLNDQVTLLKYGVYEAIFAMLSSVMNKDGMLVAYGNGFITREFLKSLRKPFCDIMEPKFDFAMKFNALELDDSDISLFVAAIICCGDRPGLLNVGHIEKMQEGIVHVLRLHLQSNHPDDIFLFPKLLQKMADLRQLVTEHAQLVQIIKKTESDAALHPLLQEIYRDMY
Chain of Peroxisome proliferator-activated receptor gamma (Homo sapiens) (P37231 whole entry, looked up, the tested form may be a part): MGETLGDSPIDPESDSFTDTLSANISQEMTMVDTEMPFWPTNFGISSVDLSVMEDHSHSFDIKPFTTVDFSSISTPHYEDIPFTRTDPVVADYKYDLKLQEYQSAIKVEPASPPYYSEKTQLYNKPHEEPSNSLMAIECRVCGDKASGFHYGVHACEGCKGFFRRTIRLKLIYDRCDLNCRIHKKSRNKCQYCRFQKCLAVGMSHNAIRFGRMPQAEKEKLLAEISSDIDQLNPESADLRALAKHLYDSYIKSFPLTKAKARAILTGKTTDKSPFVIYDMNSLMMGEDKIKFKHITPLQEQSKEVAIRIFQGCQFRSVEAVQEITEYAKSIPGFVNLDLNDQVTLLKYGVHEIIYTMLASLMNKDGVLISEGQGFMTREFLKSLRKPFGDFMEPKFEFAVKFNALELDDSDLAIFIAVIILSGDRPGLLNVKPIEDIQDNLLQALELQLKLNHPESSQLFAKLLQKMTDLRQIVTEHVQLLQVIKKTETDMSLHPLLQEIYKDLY
Chain of Retinoic acid receptor alpha (Homo sapiens) (P10276 whole entry, looked up, the tested form may be a part): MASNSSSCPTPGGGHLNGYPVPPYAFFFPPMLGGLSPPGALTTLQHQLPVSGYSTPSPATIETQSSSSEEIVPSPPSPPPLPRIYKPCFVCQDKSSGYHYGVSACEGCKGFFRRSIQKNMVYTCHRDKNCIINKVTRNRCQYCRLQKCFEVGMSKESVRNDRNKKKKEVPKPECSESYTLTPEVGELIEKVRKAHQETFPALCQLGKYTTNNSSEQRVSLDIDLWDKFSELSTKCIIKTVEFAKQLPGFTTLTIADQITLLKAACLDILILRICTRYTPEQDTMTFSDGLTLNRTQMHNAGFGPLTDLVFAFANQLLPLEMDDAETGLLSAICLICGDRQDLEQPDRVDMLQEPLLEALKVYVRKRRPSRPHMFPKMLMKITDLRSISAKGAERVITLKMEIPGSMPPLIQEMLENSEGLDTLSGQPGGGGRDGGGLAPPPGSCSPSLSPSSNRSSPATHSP
Chain of human Peroxisome Proliferator-activated Receptor delta (PPARd), PPARD (gene 5467) (Q03181 whole entry, looked up, the tested form may be a part): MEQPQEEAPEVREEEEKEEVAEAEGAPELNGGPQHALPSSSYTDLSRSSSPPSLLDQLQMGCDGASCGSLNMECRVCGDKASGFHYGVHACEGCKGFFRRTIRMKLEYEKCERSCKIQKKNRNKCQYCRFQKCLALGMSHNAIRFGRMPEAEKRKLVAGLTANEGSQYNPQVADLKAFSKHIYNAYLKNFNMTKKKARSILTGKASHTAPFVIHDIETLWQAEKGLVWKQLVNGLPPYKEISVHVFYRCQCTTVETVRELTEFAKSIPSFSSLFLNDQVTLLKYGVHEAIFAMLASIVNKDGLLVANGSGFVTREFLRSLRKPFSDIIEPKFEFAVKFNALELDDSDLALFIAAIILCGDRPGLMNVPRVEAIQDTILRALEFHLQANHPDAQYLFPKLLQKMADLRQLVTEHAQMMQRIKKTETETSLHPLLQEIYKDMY
Chain of human Retinoic Acid Receptor gamma (RARg), RARG (gene 5916) (P13631 whole entry, looked up, the tested form may be a part): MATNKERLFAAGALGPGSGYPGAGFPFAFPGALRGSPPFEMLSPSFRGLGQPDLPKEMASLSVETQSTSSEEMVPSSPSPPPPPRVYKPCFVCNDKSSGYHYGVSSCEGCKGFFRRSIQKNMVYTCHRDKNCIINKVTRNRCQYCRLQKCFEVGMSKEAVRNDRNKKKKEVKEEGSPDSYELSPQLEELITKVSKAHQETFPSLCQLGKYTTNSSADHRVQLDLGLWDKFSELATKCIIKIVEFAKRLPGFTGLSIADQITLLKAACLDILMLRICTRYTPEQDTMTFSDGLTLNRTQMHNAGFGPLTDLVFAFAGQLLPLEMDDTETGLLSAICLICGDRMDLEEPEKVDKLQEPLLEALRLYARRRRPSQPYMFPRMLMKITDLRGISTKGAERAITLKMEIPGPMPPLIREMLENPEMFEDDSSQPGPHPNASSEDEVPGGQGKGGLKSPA

For `CCOC(=O)c1ccc(C)cc1`, the result in experiment [1] and in experiment [2] was inactive.

The AC50 is the concentration giving half of the maximal activity seen. As for `O=C(OCc1ccccc1)c1ccc(O)cc1`, in experiment [1], the compound was called inactive. Also, the AC50 in experiment [2] was 49.9 µM (active); in experiment [3], 63.2 µM (active).

On to `CCCC=C(C=O)CC`, for which the compound was called inactive in experiment [1] and in experiment [3].

For the compound `O=C1CCCN1C1CCCCC1`, the result in experiment [1], in experiment [2] and in experiment [3] was inactive.

For `C=CCOC(=O)c1ccc(C(=O)OCC=C)c(C(=O)OCC=C)c1`, the half-maximal activity concentration (AC50) is 8.92 µM (active) in experiment [1] and 27.7 µM (active) in experiment [2]. Also, the call in experiment [3] was inactive.

Turning to `CC(C)=CCl`, the result in experiment [1] and in experiment [4] was inactive.

For `CC(C)OC(=O)c1ccccc1`, the outcome in experiment [5], in experiment [6] and in experiment [7] was inactive.

In the case of `CCCCNS(=O)(=O)c1ccc(C)cc1`, the compound was classed as inactive in experiment [5] and in experiment [3].

Consider `Cc1cc(C)n(CO)n1`, for which the compound was classed as inactive in experiment [5], in experiment [6] and in experiment [2].

On to `CC(CC(C)C)=NO`, for which the compound was classed as inactive in experiment [5] and in experiment [7].

Consider `CC(C=O)c1ccccc1` (stereo unspecified), for which the outcome in experiment [5] and in experiment [2] was inactive. For the same compound, the AC50 in experiment [3] is 5.82 µM (active).

For the compound `Cn1cccc1`, the compound was called inactive in experiment [5], in experiment [7], in experiment [2] and in experiment [3].

As to `CC(C)C(=O)OCCOc1ccccc1`, the compound was called inactive in experiment [5] and in experiment [2].

For the compound `C[Si]1(C)O[Si](C)(C)O[Si](C)(C)O[Si](C)(C)O[Si](C)(C)O1`, the result in experiment [5], in experiment [2] and in experiment [3] was inactive.

For `OCCCc1ccccc1`, the result in experiment [5], in experiment [7], in experiment [2], in experiment [3] and in experiment [4] was inactive.

Turning to `CC1=CP(=O)(c2ccccc2)CC1` (stereo unspecified), the outcome in experiment [5], in experiment [7] and in experiment [3] was inactive.

With `CC(=O)OC(C)c1ccccc1` (stereo unspecified), in experiment [6], the compound was classed as inactive.

For `CC1CC(=O)CC(C)(C)C1` (stereo unspecified), the compound was called inactive in experiment [5] and in experiment [3].

`Cc1cc(=O)[nH]c(=O)[nH]1`: the compound was called inactive in experiment [5] and in experiment [3].

Regarding `CC(C)=NNC(N)=S`, the call in experiment [5], in experiment [6] and in experiment [3] was inactive.

Take `CCCC/C=C/C=C\C=O`: the compound was called inactive in experiment [5]. Also, the AC50 was 7.73 µM (active) in experiment [2] and 1.57 µM (active) in experiment [3].
